These results are taken from PubChem BioAssay.

The test system of assay [1] is Human papillomavirus type 1a protein E7 (residues 44-93). Briefly: HPV1a E7 fragment binders on microarrays, primary screen, biochemical, small-molecule microarray, residues 44-93, 635 nm fluorescence (AID 1108).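 Further: E7 fragment applied at 1 µg/mL in TBST for 1 h at 4 C; score combines spot fluorescence with its signal to noise ratio.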 Particulars: small-molecule microarray binding, fluorescence 635 nm; higher = more signal.
The nature of assay [2]: modulators of HCV replicon luciferase signal, primary screen, HCV replication inhibitor project, Huh7 cells, luciferase reporter (AID 1109).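 Further: huh7 hepatoma cells harbouring a luciferase neomycin HCV replicon reporter; luciferase luminescence as measure of HCV replicon replication; test concentration not given here.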 Particulars: 48 h, higher = more signal.
For assay [3], the target named is Left-right determination factor 2 (Homo sapiens) (UniProt O00292). Briefly: LEFTY2 binders on small-molecule microarrays, primary screen, biochemical, small-molecule microarray, 635 nm fluorescence scan (AID 1110). As to conditions: LEFTY2 binding, higher = more signal.
Left-right determination factor 2 (Homo sapiens), sequence (O00292 whole entry, looked up): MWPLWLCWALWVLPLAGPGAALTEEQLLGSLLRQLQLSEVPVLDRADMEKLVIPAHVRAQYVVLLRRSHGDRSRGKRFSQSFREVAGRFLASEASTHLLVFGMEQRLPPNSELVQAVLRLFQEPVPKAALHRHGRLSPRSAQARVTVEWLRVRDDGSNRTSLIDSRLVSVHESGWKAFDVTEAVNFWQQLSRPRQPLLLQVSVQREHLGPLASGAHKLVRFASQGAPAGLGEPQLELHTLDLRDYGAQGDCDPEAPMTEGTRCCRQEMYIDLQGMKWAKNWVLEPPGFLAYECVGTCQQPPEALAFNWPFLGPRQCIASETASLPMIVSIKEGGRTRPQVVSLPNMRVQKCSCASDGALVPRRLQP
Assay [4] has as its target Calmodulin-1 (Homo sapiens) (UniProt P0DP23). Briefly: CALM1 binders on microarrays, EGTA buffer, profiling panel, biochemical, small-molecule microarray, Cy5-labelled CALM1 (AID 1111).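 Further: labelled calmodulin applied in Tris saline Tween buffer holding calcium plus EGTA and DTT.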 As to conditions: Cy5-CALM1 binding fluorescence, higher = more signal.
Assay [5] shares this target. Briefly: calcium-bound CALM1 binders on microarrays, profiling panel, artefact control for SMM control-protein annotation, biochemical, small-molecule microarray, Cy5-labelled CALM1, plus calcium (AID 1112).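 Further: score merges spot fluorescence with signal to noise from triplicate slides.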 Particulars: Cy5-CALM1 binding fluorescence, higher = more signal.
A short description of assay [6]: small-molecule microarray binders of probe aWnt5a, primary screen, biochemical, biotinylated probe, 635/667 nm fluorescence (AID 1113).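 Further: score merges 667 nm fluorescence intensity with signal-to-noise per printed feature.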 Particulars: higher = more signal.
Assay [7] can be described thus: small-molecule microarray binders of probe aShh, primary screen, biochemical, biotinylated probe, 635/667 nm fluorescence (AID 1114).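 Further: probe is biotin-labelled aShh protein from a stem cell growth factor screen; measures binding of labelled protein to compounds printed on the slide; score merges feature fluorescence at 667 nm with signal-to-noise.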 Particulars: higher = more signal.
Assay [8] in a line: small-molecule microarray binders of probe aNog, primary screen, biochemical, biotinylated probe, 635/667 nm fluorescence (AID 1115).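 Further: probe is biotinylated aNog protein used at 0.15 µg/mL for 1 h at 4 C; z-score combines 667 nm fluorescence of each spot with its signal to noise.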 Particulars: higher = more signal.
Assay [9] deals with Torsin-1A-interacting protein 1 (Homo sapiens) (UniProt Q5JTV8). Briefly: LAP1 binders from COS7 cell lysate, primary screen, small-molecule microarray, 635/667 nm fluorescence (AID 1116). Particulars: COS7-hLAP1 lysate binding, 635 nm fluorescence, higher = more signal.
Torsin-1A-interacting protein 1 (Homo sapiens), sequence (Q5JTV8 whole entry, looked up): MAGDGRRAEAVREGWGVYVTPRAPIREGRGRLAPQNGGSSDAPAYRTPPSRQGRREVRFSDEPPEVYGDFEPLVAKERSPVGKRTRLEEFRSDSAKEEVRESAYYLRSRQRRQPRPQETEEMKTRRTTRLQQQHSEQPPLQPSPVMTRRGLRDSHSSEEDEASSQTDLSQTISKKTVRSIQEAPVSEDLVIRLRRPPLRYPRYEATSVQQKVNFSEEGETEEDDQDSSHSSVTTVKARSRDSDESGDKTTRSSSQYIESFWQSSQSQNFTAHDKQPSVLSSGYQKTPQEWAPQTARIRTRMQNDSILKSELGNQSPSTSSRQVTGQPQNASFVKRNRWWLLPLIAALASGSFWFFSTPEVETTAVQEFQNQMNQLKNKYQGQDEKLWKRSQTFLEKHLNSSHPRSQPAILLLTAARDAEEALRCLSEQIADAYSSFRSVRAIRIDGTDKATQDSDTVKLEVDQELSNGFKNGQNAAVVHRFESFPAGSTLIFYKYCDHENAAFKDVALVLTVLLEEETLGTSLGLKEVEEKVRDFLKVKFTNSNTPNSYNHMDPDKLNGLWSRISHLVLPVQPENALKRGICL
The target in assay [10] is Alpha-bungarotoxin (Bungarus multicinctus) (UniProt P60615). Briefly: alpha-bungarotoxin binders on microarray, profiling panel, artefact control for SMM control protein annotation, biochemical, small-molecule microarray, Alexa647 label, 635/667 nm fluorescence (AID 1117). As to conditions: alpha-BTX-A647 binding fluorescence, higher = more signal.
Alpha-bungarotoxin (Bungarus multicinctus), sequence (P60615 whole entry, looked up): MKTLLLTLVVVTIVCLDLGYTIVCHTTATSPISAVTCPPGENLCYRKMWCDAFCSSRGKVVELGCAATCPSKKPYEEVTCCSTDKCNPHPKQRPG

Turning to `CC[C@H](C)C(=O)O[C@H]1CC[C@]2(C)C3=C(CCC2C1(C)C)[C@]1(C)CC[C@H]([C@H](C)CCCC(C)C)[C@@]1(C)CC3` (stereo not given in full), the composite z-score in [1] is 0.758; in assay [3], 0.405; in assay [4], -0.367; in assay [5], -0.468; in assay [6] it was -0.0462; in assay [7], -0.0769. Further, the values for the composite z-score in [8], in assay [9] and in assay [10] were -0.31, 0.14 and 0.332, respectively. The z-score in assay [2] was -0.492.

Take `C=CCN1C(=O)[C@]2(O[C@H](CCn3cc([C@H](O)c4ccccc4)nn3)[C@@H]([Si](C)(C)c3ccc(OC)cc3)[C@@H]2C)c2cc(N3C(=O)c4cccc5cccc3c45)ccc21`: the composite z-score in [1] is 0.87; in assay [3], -0.744; in assay [4], 0.313; in assay [5], -0.58; in assay [6] it was -0.156; in assay [7] it was -0.0769. For the same compound, the composite z-score was -0.0809 in assay [8], 0.404 in assay [9] and 1.39 in assay [10]. In [2], this compound returned a z-score of -4.4.

Turning to `COC(=O)[C@@]1(CCC(=O)OC(C)(C)C)N=C(c2ccc(OCCCO)cc2)O[C@H]1c1ccccc1CN=[N+]=[N-]`, the composite z-score is 0.263 in [1]; -0.471 in assay [3]; 0.183 in assay [4]; -0.222 in assay [5]; 0.0079 in [6]; -0.0035 in [7]. The composite z-score was -0.0655 in assay [8], 0.868 in [9] and 0.592 in assay [10]. In [2], this compound returned a z-score of -2.6.

Regarding `CN(C)CCCC[C@@H]1NC(=O)[C@H]2C[C@@H](C(=O)NCc3ccc(F)cc3)[C@@H](c3ccc(O)cc3)N2C1=O`, the composite z-score in assay [1] was -0.247; in assay [3], 1.15; in assay [4], -1.08; in assay [5] it was 0.354; in [6], -0.0748; in [7], 0.365. Moreover, the composite z-score in assay [8] is -0.273; in assay [9], 1.03; in [10], 2.5. Also, the z-score in assay [2] came to 0.206.

Consider `COC(=O)C1=CC(CCCO)=CC(c2ccc(CN3CCCC3)cc2)N(Cc2sc3ccccc3c2Cl)C=C1C(=O)OC` (stereo not given), for which the composite z-score worked out at 1.34 in [1]; 1.17 in assay [3]; 2.96 in assay [4]; 1.22 in [5]; 0.0625 in [6]; 0.661 in [7]. Moreover, the composite z-score in assay [8] was 2.08; in assay [9], 3.75; in [10] it was 3.77. Further, the z-score in assay [2] was -0.574.

For `C=CC(CO)NC(=O)OCC1c2ccccc2-c2ccccc21` (stereo not given), the composite z-score in [1] is 0.0077; in assay [3] it was 0.407; in assay [4], -0.0914; in [5], -0.885; in assay [6], 0.048; in [7] it was -0.426. The composite z-score in assay [8] is -0.208; in assay [9] it was -0.141; in assay [10], 0.252. Moreover, the z-score in assay [2] was -0.479.

Turning to `C=CCN1C(=O)[C@]2(O[C@H](CCO)[C@@H]([Si](C)(C)c3ccc(OC)cc3)[C@@H]2C)c2ccccc21`, the composite z-score in [1] is 0.925; in [3], -0.774; in assay [4], -0.0667; in [5], -0.0278; in [6], -0.232; in [7] it was -0.358. For the same compound, the figures for the composite z-score in [8], in assay [9] and in [10] were -0.118, -0.547 and -0.0693, respectively. The z-score in assay [2] was -5.21.

As to `CC(C)[Si](C#CCCCC#N)(O[C@H](c1ccccc1)c1cn([C@H](C)c2ccccc2)nn1)C(C)C`, the composite z-score in assay [1] was 1.21; in assay [3] it was 0.392; in assay [4] it was -0.0129; in assay [5] it was -0.0984; in [6] it was -0.0924; in assay [7], 0.318. Besides, the composite z-score in assay [8] was -0.262; in assay [9] it was 0.137; in [10], 0.18. The compound further had a z-score in assay [2] of -1.91.

For the compound `COc1ccc(C#Cc2ccc3c(c2)[C@]2(C(=O)N3)[C@H](c3ccc(OCCO)cc3)N3[C@H](c4ccccc4)[C@H](c4ccccc4)OC(=O)[C@H]3[C@@H]2C(=O)O)cc1`, the composite z-score was 1.46 in assay [1]; 0.362 in assay [3]; -0.17 in assay [4]; -0.893 in [5]; -0.0028 in assay [6]; -0.0999 in assay [7]. The composite z-score in assay [8] came to 1.81; in [9], 0.523; in assay [10], 0.485. The compound further came in with a z-score in assay [2] of -1.3.

Consider `COCCOC(=O)N1C(=O)[C@@]2(c3cc(C#CC4(O)CCCCCC4)ccc31)[C@H](c1ccc(OCCO)cc1)N1[C@H](c3ccccc3)[C@H](c3ccccc3)OC(=O)[C@H]1[C@@H]2C(N)=O`, for which the composite z-score is 0.448 in assay [1]; 0.547 in assay [3]; 1.04 in assay [4]; -0.111 in assay [5]; -0.0472 in assay [6]; 0.199 in assay [7]. In addition, the figures for the composite z-score in assay [8], in [9] and in [10] were 0.53, 1.73 and 1.9, respectively. This compound also returned a z-score in [2] of -2.2.

`CCOC(=O)C1=C[C@@H](C(C)(C)C)N(S(=O)(=O)c2ccc(C)cc2)[C@H]1c1ccccc1Cl`: the composite z-score in assay [1] is 0.694; in [3], 0.633; in [4] it was 1.95; in assay [5], 0.84; in assay [6], 0.1; in assay [7], -0.177. In addition, the composite z-score in assay [8] was 0.527; in assay [9], 1.13; in assay [10] it was 1.73. The compound further registered a z-score in assay [2] of -1.8.
